# Assay results from the supplement of paper PMC9694430.
# What was measured:
# Assay in all cases: thermal shift delta Tm vs DMSO control; higher = stronger stabilization (binding)
# Conditions in all cases: 12.5 µM; protein concentration 2 µM
# [1] = test system: LOC_OS02G45750-cb003
# Outline: (§1)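 The melting temperature shift given here is a triplicate mean, measured against protein that received only DMSO. Melting temperatures came from Boltzmann fits of differential scanning fluorimetry data on E. coli-expressed, purified rice kinase domain constructs. Each 19.5 μl well contained 2 μM kinase, 100 mM potassium phosphate pH 7.5, 150 mM NaCl, 10% glycerol, 5 × SYPRO Orange and compound in DMSO. Plates were scanned from 25°C to 95°C at 0.05°C/s.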
# [2] = test system: LOC_OS02G54510-cb004
# Outline: as §1
# [3] = test system: LOC_OS03G04050-cb001
# Outline: as §1
# [4] = test system: LOC_OS03G12390-cb001
# Outline: as §1
# [5] = test system: LOC_OS03G27990-cb004
# Outline: as §1
# [6] = test system: LOC_OS03G50450-cb001
# Outline: as §1
# [7] = test system: LOC_OS03G50810-cb003
# Outline: as §1
# [8] = test system: LOC_OS04G35114-cb001
# Outline: as §1
# [9] = test system: T1, LOC_OS04G38480-cb003
# T1 sequence (whole entry): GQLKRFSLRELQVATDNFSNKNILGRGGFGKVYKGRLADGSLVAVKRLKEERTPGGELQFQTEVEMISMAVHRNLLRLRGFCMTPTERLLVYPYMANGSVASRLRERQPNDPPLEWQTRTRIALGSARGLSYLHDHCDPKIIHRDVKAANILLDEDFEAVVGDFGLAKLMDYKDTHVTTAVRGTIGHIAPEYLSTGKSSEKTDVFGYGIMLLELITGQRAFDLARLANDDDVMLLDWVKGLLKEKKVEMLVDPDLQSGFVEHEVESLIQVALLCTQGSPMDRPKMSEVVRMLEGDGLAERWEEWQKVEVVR
# Outline: as §1
# [10] = test system: T2, LOC_OS04G41100-cb001
# T2 sequence (whole entry): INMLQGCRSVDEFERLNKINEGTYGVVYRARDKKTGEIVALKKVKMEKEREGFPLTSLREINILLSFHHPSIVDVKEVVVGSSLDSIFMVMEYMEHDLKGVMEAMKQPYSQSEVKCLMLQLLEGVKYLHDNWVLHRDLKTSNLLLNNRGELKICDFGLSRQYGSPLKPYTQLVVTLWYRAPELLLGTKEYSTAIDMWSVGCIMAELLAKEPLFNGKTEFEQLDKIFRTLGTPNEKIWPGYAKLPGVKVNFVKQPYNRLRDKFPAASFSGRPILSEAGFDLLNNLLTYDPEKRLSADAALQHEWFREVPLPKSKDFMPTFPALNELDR
# Outline: as §1
# [11] = test system: LOC_OS04G57630-cb004
# Outline: as §1
# [12] = test system: LOC_OS05G07850-cb002
# Outline: as §1
# [13] = test system: LOC_OS05G16824-cb004
# Outline: as §1
# [14] = test system: LOC_OS05G28520-cb001
# Outline: as §1
# [15] = test system: LOC_OS05G30820-cb001
# Outline: as §1
# [16] = test system: LOC_OS05G43570-cb004
# Outline: as §1
# [17] = test system: LOC_OS06G16330-cb003
# Sequence of LOC_OS06G16330-cb003 (as listed by the source): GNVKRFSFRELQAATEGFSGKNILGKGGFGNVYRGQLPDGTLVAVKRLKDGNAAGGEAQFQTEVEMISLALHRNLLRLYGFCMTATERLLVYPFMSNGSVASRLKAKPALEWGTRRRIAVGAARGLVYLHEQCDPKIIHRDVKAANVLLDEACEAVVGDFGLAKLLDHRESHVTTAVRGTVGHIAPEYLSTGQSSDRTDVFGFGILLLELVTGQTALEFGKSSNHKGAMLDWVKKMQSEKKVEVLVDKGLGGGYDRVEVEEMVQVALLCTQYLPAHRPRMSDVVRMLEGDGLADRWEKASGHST
# Outline: as §1
# [18] = test system: T3, LOC_OS06G22820-cb001
# T3 sequence (whole entry): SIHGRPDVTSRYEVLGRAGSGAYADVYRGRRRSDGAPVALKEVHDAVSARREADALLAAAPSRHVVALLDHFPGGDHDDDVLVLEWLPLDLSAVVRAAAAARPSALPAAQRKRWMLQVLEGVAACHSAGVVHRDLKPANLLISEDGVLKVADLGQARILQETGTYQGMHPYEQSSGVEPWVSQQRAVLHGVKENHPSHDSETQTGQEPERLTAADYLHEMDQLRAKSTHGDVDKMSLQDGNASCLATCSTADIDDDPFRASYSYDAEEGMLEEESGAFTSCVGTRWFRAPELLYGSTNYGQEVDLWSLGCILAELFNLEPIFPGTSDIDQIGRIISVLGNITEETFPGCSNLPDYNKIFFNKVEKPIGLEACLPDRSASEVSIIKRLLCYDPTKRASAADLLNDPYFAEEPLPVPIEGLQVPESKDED
# Outline: as §1
# [19] = test system: LOC_OS07G06570-cb004
# Outline: as §1
# [20] = test system: LOC_OS07G07230-cb001
# Outline: as §1
Compound,thermal shift delta Tm [1],thermal shift delta Tm [2],thermal shift delta Tm [3],thermal shift delta Tm [4],thermal shift delta Tm [5],thermal shift delta Tm [6],thermal shift delta Tm [7],thermal shift delta Tm [8],thermal shift delta Tm [9],thermal shift delta Tm [10],thermal shift delta Tm [11],thermal shift delta Tm [12],thermal shift delta Tm [13],thermal shift delta Tm [14],thermal shift delta Tm [15],thermal shift delta Tm [16],thermal shift delta Tm [17],thermal shift delta Tm [18],thermal shift delta Tm [19],thermal shift delta Tm [20]
COc1cc(N2CCN(C)CC2)ccc1Nc1nccc(-c2cn(C)c3cnccc23)n1,2.73 °C,0.02 °C,0.3 °C,9.57 °C,0.05 °C,-0.05 °C,1.79 °C,4.35 °C,1.32 °C,0.51 °C,0.55 °C,11.8 °C,-3.65 °C,0.25 °C,0.38 °C,0.32 °C,5.31 °C,0.11 °C,1.53 °C,0.44 °C
CCc1cncnc1N1CCN(Cc2nc3ccc(C(F)(F)F)cc3[nH]2)CC1,0.59 °C,0.3 °C,0.39 °C,-0.06 °C,0.33 °C,0.04 °C,0.36 °C,0.25 °C,0.52 °C,0.52 °C,-0.2 °C,-0.11 °C,-2.67 °C,-0.08 °C,0.66 °C,0.46 °C,0.02 °C,0.76 °C,0.84 °C,-0.27 °C
N#CCNC(=O)c1ccc(-c2ccnc(Nc3ccc(N4CCOCC4)cc3)n2)cc1 [Momelotinib (CYT387)],7.23 °C,1.25 °C,0.41 °C,2.09 °C,0.29 °C,1.99 °C,2.03 °C,3.88 °C,3.2 °C,2.25 °C,3.11 °C,11.6 °C,3.39 °C,0.59 °C,0.75 °C,0.76 °C,7.69 °C,0.49 °C,0.77 °C,0.53 °C
Oc1cccc(-c2nc(N3CCOCC3)c3oc4ncccc4c3n2)c1,-0.07 °C,-0.06 °C,0.32 °C,0.43 °C,0.03 °C,0.47 °C,0.16 °C,0.22 °C,1.17 °C,0.89 °C,-0.25 °C,0.47 °C,1.57 °C,0.51 °C,0.49 °C,0.69 °C,0.07 °C,0.82 °C,1.15 °C,0.33 °C
C=CC(=O)Nc1cccc(Nc2nc(Nc3ccc(OCCOC)cc3)ncc2F)c1,0 °C,1.8 °C,1.14 °C,6.16 °C,1.06 °C,3.26 °C,3.81 °C,3.89 °C,3.75 °C,1 °C,3.06 °C,12.6 °C,5.6 °C,1.99 °C,1.06 °C,1.03 °C,7.95 °C,0.96 °C,0.79 °C,0.63 °C
CCN1C(=O)CNc2ncc(-c3ccc(-c4nc[nH]n4)nc3C)nc21,1.71 °C,-0.29 °C,-0.03 °C,-0.17 °C,-0.12 °C,-0.24 °C,-0.05 °C,0.7 °C,0.95 °C,-0.13 °C,-0.18 °C,0.15 °C,-3.58 °C,0.29 °C,0.42 °C,-0.33 °C,-0.44 °C,0.23 °C,0.95 °C,0.66 °C
C=CC(=O)N1CC[C@@H](Oc2nc(Nc3ccc(N4CCC(N5CCN(C)CC5)CC4)cc3)c(C(N)=O)nc2CC)C1 [Naquotinib(ASP8273)],0 °C,3.07 °C,0.21 °C,9.13 °C,5.37 °C,4.82 °C,5.96 °C,8.09 °C,3.19 °C,0.5 °C,3.28 °C,13.1 °C,11.6 °C,1.04 °C,0.55 °C,0.27 °C,10 °C,0.25 °C,1.6 °C,0.69 °C
CCCCCCCCCC(=O)CC(O)S(=O)(=O)O (stereo not given) [Sodium Houttuyfonate],0.77 °C,0.52 °C,0.5 °C,0.34 °C,0.41 °C,0.36 °C,0.37 °C,0.65 °C,1.54 °C,0.45 °C,0.61 °C,0.71 °C,-0.1 °C,0.13 °C,0.21 °C,0.52 °C,-8.96 °C,-0.11 °C,0.7 °C,0.34 °C
COc1cc2c(Oc3ccc(NC(=O)C4(C(=O)Nc5ccc(F)cc5)CC4)cc3F)ccnc2cc1OCCCN1CCOCC1,3.41 °C,2.08 °C,0.79 °C,0.18 °C,0.69 °C,0.65 °C,3.35 °C,3.93 °C,3.42 °C,1.7 °C,6.98 °C,13.9 °C,5.71 °C,16 °C,0.55 °C,0.27 °C,9.02 °C,0.8 °C,0.2 °C,0.3 °C
Cn1cc(-c2ccc3nnc(Sc4ccc5ncccc5c4)n3n2)cn1,0.93 °C,0.23 °C,0.63 °C,-0.22 °C,0.45 °C,0.82 °C,0.32 °C,0.81 °C,1.04 °C,0.48 °C,0.16 °C,0.32 °C,-3.78 °C,0.44 °C,0.68 °C,0.24 °C,0.16 °C,0.36 °C,1.36 °C,0.51 °C
Cn1cc(/C=C2\C(=O)Nc3cccnc32)c2ccccc21,11.3 °C,0.63 °C,0.83 °C,3.11 °C,1.64 °C,4 °C,3.46 °C,6.79 °C,3.05 °C,0.74 °C,2.07 °C,9.12 °C,10.2 °C,0.86 °C,0.81 °C,0.41 °C,7.67 °C,0.62 °C,1.66 °C,0.42 °C
COc1cc2ncnc(Nc3cccc(Cl)c3)c2cc1OC [AG-1478 (Tyrphostin AG-1478)],4.64 °C,0.2 °C,0.25 °C,2.86 °C,0.56 °C,0.38 °C,2.25 °C,6.57 °C,2.27 °C,0.04 °C,0.54 °C,10.9 °C,0.02 °C,0.3 °C,0.62 °C,0.52 °C,5.45 °C,0.8 °C,0.35 °C,0.01 °C
Cc1ccc([N+](=O)[O-])cc1S(=O)(=O)N(C)/N=C/c1cnc2ccc(Br)cn12,1.33 °C,0.35 °C,0.72 °C,0.02 °C,0.5 °C,0.64 °C,0.47 °C,1.17 °C,3.16 °C,1.09 °C,1.58 °C,1.88 °C,3.43 °C,1.13 °C,0.85 °C,1.49 °C,7.74 °C,0.41 °C,1.41 °C,0.94 °C
